Source: PubChem (National Center for Advancing Translational Sciences (NCATS))
Tb PFK block: qHTS Assay to Find Inhibitors of T. brucei phosphofructokinase; AID 485367, 2010; ATP-dependent 6-phosphofructokinase (Trypanosoma brucei brucei), O15648; Potency, µM (highest dose often 57.5 µM), without a hit: top-dose activity, negative = inhibition, actives largely listed as inhibitors; 330,000 tested, 0.17% active; T. brucei PFK, ADP-Glo luminescence; active = well fitted inhibition curve with a large enough effect; inconclusive = small, poorly fitted or top-dose-only effect, or effect the other way;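 note: potency is the fitted concentration of half-maximal effect; 0% = uninhibited 1x PFK enzyme wells and -100% = no-enzyme wells; nearly all actives have a fitted effect of over 60% in size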
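ADP-Glo luminescence quantified ADP after 45 min at room temperature, with 1.25 nM T. brucei PFK, 0.1 mM ATP and 0.5 mM fructose-6-phosphate in pH 8.0 TEA buffer. qHTS titrations up to 57 µM; curves classified by quality.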
KCNH2 3.1 inh: qHTS for Inhibitors of KCHN2 3.1: Mutant qHTS | Potassium voltage-gated channel subfamily H member 2, brain isoform KCNH2 3.1 (human) | U2OS KCNH2 3.1, thallium flux FluxOr; active compounds read low | activity change, % (tested at about 1.8 µM) | 340,000 tested, 0.95% active | AID 720553, 2013;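 active = maximum activity change below -70%; inconclusive = maximum activity change from -70% to -50%; inactive = maximum activity change above -50%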;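 note: thallium influx rate constant from kinetic fluorescence after stimulation buffer; % is set by controls: 0 for no effect and ±100 for the full control effect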
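Channel expression came from 3.1 mutant virus (1.77 x 10^8 /mL) applied to suspended U2OS cells for 4 h. Flux was tracked with FluxOr dye plus Red40 quencher, and kinetic rate constants normalized to controls.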
hERG WT inh: qHTS for Inhibitors of KCHN2 3.1: Wildtype qHTS. U2OS, BacMam KCNH2, thallium flux FluxOr; active compounds read low. activity change, % at 1.84 µM. 340,000 tested, 0.37% active;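 active = maximum activity change below -70%; inconclusive = maximum activity change between -70% and -50%; inactive = maximum activity change above -50%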; note: % is set by controls: 0 for no effect and ±100 for the full control effect
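U2OS cells transduced with wild-type KCNH2 virus are loaded with FluxOr dye for 45 min, and thallium flux is measured in kinetic reads before and after stimulation buffer. Rate constants are normalized to DMSO controls.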
PTAP TSG101 blk: qHTS Assay for Iinhibitors of HIV-1 Budding by Blocking the Interaction of PTAP/TSG101; Tumor susceptibility gene 101 protein (Homo sapiens), Q99816; Potency, µM (titrated, usually from 115 µM), inactives show at the top dose activity change, negative = inhibition, hits mostly inhibitors; Fluorescence polarization, FITC-PTAP peptide / Tsg101 binding; AID 493005, 2010; 340,000 tested, under 10 active; active = well fitted inhibition curve with a large enough effect in the main read-out, with a control signal flat, not every such curve was filed as active; inconclusive = small, poorly fitted or top-dose-only effect, or effect the other way, or a change in a side signal; inactive = no such curve, though single readings can be large or run the other way; note: potency is the fitted concentration of half-maximal effect; % of control where 0% means no effect
Target sequence (Q99816 whole entry, looked up): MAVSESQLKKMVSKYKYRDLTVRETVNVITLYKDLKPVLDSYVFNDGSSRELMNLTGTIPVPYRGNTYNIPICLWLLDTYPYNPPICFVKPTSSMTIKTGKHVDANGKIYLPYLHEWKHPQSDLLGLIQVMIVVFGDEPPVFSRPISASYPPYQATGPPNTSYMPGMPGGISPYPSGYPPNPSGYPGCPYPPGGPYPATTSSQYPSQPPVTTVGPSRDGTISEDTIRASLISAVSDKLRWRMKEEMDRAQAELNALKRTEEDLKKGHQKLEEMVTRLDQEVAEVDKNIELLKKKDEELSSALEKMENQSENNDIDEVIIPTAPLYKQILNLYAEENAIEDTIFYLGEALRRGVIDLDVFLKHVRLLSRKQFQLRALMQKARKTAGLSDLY
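Steps: Tsg101 binding domain dispensed (10 uM final), compounds pinned in DMSO, FITC-labeled PTAP-motif peptide added (50 nM final); after 20 min binding at room temperature, polarization measured.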
Starred values were filed as active, the others as inactive; ! = not active in a repeat; [ ] = dose if it differs, or a comment. Rows were chosen to be rich in hits. Some 1.2% of all compounds tested hit in one or more screens of this group.

`Clc1ccccc1Cn1nnc(-c2ccccc2)n1` gave Tb PFK block 6%, KCNH2 3.1 inh -12, hERG WT inh 9 and PTAP TSG101 blk -3%.
Screening COc1ccc(-c2nc3cc(C)ccn3c2NCC2CCCO2)cc1OC (stereo not drawn) returned KCNH2 3.1 inh 4, hERG WT inh -14 and PTAP TSG101 blk -1%.
COc1ccccc1/C=C(/C(=O)OCC(=O)Nc1cc(C)ccc1C)c1ccccc1 was read as Tb PFK block 2%, KCNH2 3.1 inh -3, hERG WT inh active and PTAP TSG101 blk 0%.
For O=C(CCCSc1nc2ccccc2[nH]1)N1CCN(c2ccc([N+](=O)[O-])cc2)CC1 the results were Tb PFK block -1%, KCNH2 3.1 inh -116*, hERG WT inh -105* and PTAP TSG101 blk -5%.
Screening CS(=O)(=O)N1CCC(C(=O)Nc2ccc(Cl)cc2Cl)CC1 returned KCNH2 3.1 inh -71* and hERG WT inh -17.
Screening Cc1ccc(C(=O)NC(=S)Nc2ccc(CN3CCCCC3)cc2)c(C)c1 returned Tb PFK block 1%, KCNH2 3.1 inh -73*, hERG WT inh 27 and PTAP TSG101 blk -2%.
Screening O=C(NCCCN1CCCC1)c1ccc(CS(=O)(=O)c2ccc(Cl)cc2)o1 returned Tb PFK block 1%, KCNH2 3.1 inh -29, hERG WT inh 20 and PTAP TSG101 blk 2%.
For O=C(C1CCN(CCCc2ccccc2)CC1)N(CCc1ccccc1)Cc1ccccc1 the results were Tb PFK block 3%, KCNH2 3.1 inh -110*, hERG WT inh -89* and PTAP TSG101 blk -1%.
For COc1ccc(NC(=O)c2ccc(-c3ccc(-c4noc(C)n4)cc3C)cc2)cc1N1CCN(C)CC1 the results were Tb PFK block 0%, KCNH2 3.1 inh -87*, hERG WT inh 8 and PTAP TSG101 blk 2%.
`Cc1ccc(SCC(=O)N2CCN(S(=O)(=O)c3cccs3)CC2)cc1` gave Tb PFK block 0%, KCNH2 3.1 inh -2, hERG WT inh 0 and PTAP TSG101 blk -5%.
Screening CCCN(CC(=O)Nc1ccccc1C)C(=O)COC(=O)c1cnc(C)cn1 returned KCNH2 3.1 inh 37, hERG WT inh 1 and PTAP TSG101 blk -8%.
`Cc1ccc(C2/C=C\CC(NC(=O)OCC3c4ccccc4-c4ccccc43)CC(=O)N2Cc2ccccc2)cc1` (stereo not drawn) gave Tb PFK block 0%, KCNH2 3.1 inh -1, hERG WT inh -3 and PTAP TSG101 blk -2%.
Screening O=C(CSc1nnc(CNC(=O)c2c(F)cccc2Cl)o1)NCc1ccccc1 returned Tb PFK block 0%, KCNH2 3.1 inh 20, hERG WT inh 5 and PTAP TSG101 blk -3%.
Screening Cc1cnc(CN2CCc3c([nH]c4ccccc34)C2C2CCCCC2)[nH]1 (stereo not drawn) returned Tb PFK block 13%, KCNH2 3.1 inh -72*, hERG WT inh 9 and PTAP TSG101 blk -5%.
Screening CC(=NNc1ccccc1)C(C)=NNc1ccccc1 returned KCNH2 3.1 inh -71*, hERG WT inh 43 and PTAP TSG101 blk 0%.
For O=S(=O)(c1ccc(Br)cc1)N1CCN(c2ccc3nnc(-c4ccccc4)n3n2)CC1 the results were Tb PFK block -1%, KCNH2 3.1 inh -91*, hERG WT inh -14 and PTAP TSG101 blk -4%.
`COc1ccc(CN2CCOCCOCCN(Cc3ccc(OC)cc3)CCOCCOCC2)cc1` gave Tb PFK block -2%, KCNH2 3.1 inh -74*, hERG WT inh -12 and PTAP TSG101 blk 0%.
Cc1nn2c(=O)cc(CSCC(=O)Nc3ccccc3F)nc2s1 was read as Tb PFK block -13%, KCNH2 3.1 inh -142*, hERG WT inh -17 and PTAP TSG101 blk -5%.
For COc1cccc(OC)c1OCCCN1CCC(Cc2ccccc2)CC1 the results were Tb PFK block -3%, KCNH2 3.1 inh -70*, hERG WT inh -10 and PTAP TSG101 blk -3%.
`CCN(C[C@H]1N[C@@](CC)(C(=O)OC)[C@H]2C(=O)N(Cc3ccccc3)C(=O)[C@@H]12)S(=O)(=O)c1ccc(-c2ccccc2)cc1` gave Tb PFK block 2%, KCNH2 3.1 inh -5, hERG WT inh -4 and PTAP TSG101 blk 0%.
For COCCN(C(=O)CCc1ccccc1OC)c1nnc(-c2cccnc2)s1 the results were Tb PFK block 2%, KCNH2 3.1 inh 14 and PTAP TSG101 blk -1%.
CC[C@@H]1CC=C[C@H]2[C@H]1C(=O)N(Cc1ccccc1)[C@H]2c1ccc(C(F)(F)F)cc1 was read as Tb PFK block 1%, KCNH2 3.1 inh -77*, hERG WT inh -4 and PTAP TSG101 blk -18%.
Cc1cc(C)nc(SCc2ccc(Cl)cc2)n1 was read as Tb PFK block 0%, KCNH2 3.1 inh -2, hERG WT inh -16 and PTAP TSG101 blk -4%.
For S=c1nc(Cc2ccccc2)[nH]c2ccccc12 the results were Tb PFK block -4%, KCNH2 3.1 inh -15, hERG WT inh -17 and PTAP TSG101 blk -1%.
For CCN(CC)CCCN(C(=O)c1ccco1)c1nc(-c2ccc(Cl)cc2)cs1 the results were Tb PFK block 0%, KCNH2 3.1 inh -80*, hERG WT inh -42 and PTAP TSG101 blk -3%.
Screening O=C(COC(=O)c1ccc(-n2cnnn2)cc1)c1ccc(Br)cc1 returned Tb PFK block 1%, KCNH2 3.1 inh -83*, hERG WT inh inconclusive and PTAP TSG101 blk -3%.
COc1ccc(CN(C2CCCC2)S(=O)(=O)c2ccc(-n3cnnn3)cc2)cc1OC was read as Tb PFK block 0%, KCNH2 3.1 inh -18, hERG WT inh 4 and PTAP TSG101 blk -1%.
For CCCCC[C@]12Cc3ccccc3C(O1)C1=C(CC(C)(C)CC1=O)O2 the results were Tb PFK block 2%[11.5 µM].
Cc1ccc(NC(=S)NCCc2c[nH]c3ccccc23)c(C)c1 was read as Tb PFK block -1%, KCNH2 3.1 inh -91*, hERG WT inh 22 and PTAP TSG101 blk -10%.
For Cc1cccc(Cc2nnc(CCC(=O)N(C)Cc3ccncc3C)o2)c1 the results were Tb PFK block -1%, KCNH2 3.1 inh -2, hERG WT inh 5 and PTAP TSG101 blk 0%.
`Cc1ccccc1C(=O)NNC(=O)CCC(=O)Nc1cccc(Cl)c1C` gave Tb PFK block 0%, KCNH2 3.1 inh 1, hERG WT inh -22 and PTAP TSG101 blk -7%.
O=C(C1CCCCC1)N1C[C@@H](n2cc(-c3ccc(F)cc3)nn2)[C@H](O)C[C@@H]1c1ccccc1 was read as KCNH2 3.1 inh 5 and hERG WT inh -3.
Screening Clc1cccc(Cl)c1Cn1nnc(N2CCCC2)n1 returned Tb PFK block 1%, KCNH2 3.1 inh -1, hERG WT inh -138* and PTAP TSG101 blk -3%.
